In PubChem BioAssay one finds composite z-score and z-score data, which are given here for 13 compounds.

The subject of assay [1] is Human papillomavirus type 1a protein E7 (residues 44-93). The experiment in a line: small molecules binding HPV E7 44-93 – biochemical, small-molecule microarray, residues 44-93, 635 nm fluorescence, primary screen (AID 1108).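 Further: E7 fragment applied at 1 µg/mL in TBST for 1 h at 4 C; score combines spot fluorescence with its signal to noise ratio.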 Particulars: fluorescence 635 nm, higher = more signal.
Assay [2] is described as follows: hepatitis C replication reporter changes, two-sided – Huh7 cells, luciferase reporter, HCV replication inhibitor project, primary screen (AID 1109).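 Further: huh7 hepatoma cells harbouring a luciferase neomycin HCV replicon reporter; luciferase luminescence as measure of HCV replicon replication; test concentration not given here.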 Particulars: Huh7 HCV replicon luciferase reporter, 48 h; higher = more signal.
Assay [3] has as its target Left-right determination factor 2 (Homo sapiens) (UniProt O00292). The experiment in a line: small molecules binding LEFTY2 protein – biochemical, small-molecule microarray, 635 nm fluorescence scan, primary screen (AID 1110). The following applies: higher = more signal.
Assay [4] has as its target Calmodulin-1 (Homo sapiens) (UniProt P0DP23). Kind of assay: small molecules binding calmodulin-1 with EGTA – biochemical, small-molecule microarray, Cy5-labelled CALM1, profiling panel (AID 1111).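 Further: labelled calmodulin applied in Tris saline Tween buffer holding calcium plus EGTA and DTT.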 Particulars: Cy5-CALM1 binding fluorescence, higher = more signal.
Assay [5] shares this target. The experiment in a line: small molecules binding Ca-loaded calmodulin-1 – biochemical, small-molecule microarray, Cy5-labelled CALM1, plus calcium, artefact control for SMM control-protein annotation, profiling panel (AID 1112).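 Further: score merges spot fluorescence with signal to noise from triplicate slides.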 The following applies: Cy5-CALM1 binding fluorescence, higher = more signal.
Assay [6] is described as follows: probe aWnt5a binding to arrayed compounds – biochemical, biotinylated probe, 635/667 nm fluorescence, primary screen (AID 1113).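 Further: score merges 667 nm fluorescence intensity with signal-to-noise per printed feature.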 Particulars: small-molecule microarray, higher = more signal.
The nature of assay [7]: probe aShh binding to arrayed compounds – biochemical, biotinylated probe, 635/667 nm fluorescence, primary screen (AID 1114).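 Further: probe is biotin-labelled aShh protein from a stem cell growth factor screen; measures binding of labelled protein to compounds printed on the slide; score merges feature fluorescence at 667 nm with signal-to-noise.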 The following applies: small-molecule microarray, higher = more signal.
A short description of assay [8]: probe aNog binding to arrayed compounds – biochemical, biotinylated probe, 635/667 nm fluorescence, primary screen (AID 1115).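 Further: probe is biotinylated aNog protein used at 0.15 µg/mL for 1 h at 4 C; z-score combines 667 nm fluorescence of each spot with its signal to noise.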 The following applies: small-molecule microarray, higher = more signal.
In assay [9] the target is Torsin-1A-interacting protein 1 (Homo sapiens) (UniProt Q5JTV8). The experiment in a line: compound microarray binding of lysate hLAP1 – cell lysate, small-molecule microarray, COS7 lysate, 635/667 nm fluorescence, primary screen (AID 1116). The following applies: 635 nm fluorescence, higher = more signal.
Chain of Torsin-1A-interacting protein 1 (Homo sapiens) (Q5JTV8 whole entry, looked up): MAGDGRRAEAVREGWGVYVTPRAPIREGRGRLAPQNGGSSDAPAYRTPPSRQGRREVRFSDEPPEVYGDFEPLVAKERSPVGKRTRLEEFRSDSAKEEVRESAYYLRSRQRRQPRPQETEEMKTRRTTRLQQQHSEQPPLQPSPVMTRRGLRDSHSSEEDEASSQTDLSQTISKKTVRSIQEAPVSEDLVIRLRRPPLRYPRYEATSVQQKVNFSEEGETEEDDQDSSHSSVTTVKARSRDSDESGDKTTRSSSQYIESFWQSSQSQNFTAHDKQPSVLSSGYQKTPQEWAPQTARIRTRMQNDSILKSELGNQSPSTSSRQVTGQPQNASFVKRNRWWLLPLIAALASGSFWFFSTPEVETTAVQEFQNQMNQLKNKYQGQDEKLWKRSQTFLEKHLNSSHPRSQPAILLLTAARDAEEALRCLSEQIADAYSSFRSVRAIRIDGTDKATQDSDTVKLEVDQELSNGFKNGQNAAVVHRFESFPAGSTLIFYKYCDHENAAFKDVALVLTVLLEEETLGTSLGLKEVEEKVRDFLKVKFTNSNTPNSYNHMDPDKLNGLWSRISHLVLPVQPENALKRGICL
Assay [10] addresses Alpha-bungarotoxin (Bungarus multicinctus) (UniProt P60615). Kind of assay: compounds binding labelled alpha-BTX control protein – biochemical, small-molecule microarray, Alexa647 label, 635/667 nm fluorescence, artefact control for SMM control protein annotation, profiling panel (AID 1117). The following applies: alpha-BTX-A647 binding fluorescence, higher = more signal.

Each structure is given as a SMILES string.

Chain of Left-right determination factor 2 (Homo sapiens) (O00292 whole entry, looked up): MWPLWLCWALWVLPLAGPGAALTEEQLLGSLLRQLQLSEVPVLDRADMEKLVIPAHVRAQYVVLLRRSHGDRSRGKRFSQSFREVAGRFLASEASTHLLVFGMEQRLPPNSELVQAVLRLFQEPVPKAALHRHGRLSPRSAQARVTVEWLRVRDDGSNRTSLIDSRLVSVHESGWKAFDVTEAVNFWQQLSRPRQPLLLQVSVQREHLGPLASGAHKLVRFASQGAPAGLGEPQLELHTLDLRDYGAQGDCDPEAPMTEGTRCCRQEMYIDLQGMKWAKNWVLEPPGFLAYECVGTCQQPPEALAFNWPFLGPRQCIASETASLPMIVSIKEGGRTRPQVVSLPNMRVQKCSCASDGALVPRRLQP
Chain of Alpha-bungarotoxin (Bungarus multicinctus) (P60615 whole entry, looked up): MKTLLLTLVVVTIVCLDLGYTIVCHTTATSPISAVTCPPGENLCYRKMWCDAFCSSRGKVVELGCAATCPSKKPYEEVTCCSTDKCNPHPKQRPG

Turning to `CCCNC(=O)OC[C@H]1O[C@H](c2ccccc2)C=C[C@@H]1Oc1ccc(OC)cc1`, the composite z-score in assay [1] is -0.823; in assay [3], 0.424; in assay [4], -0.598; in assay [5], -0.202; in assay [6], -0.132; in [7], -0.153. For the same compound, the composite z-score is -0.343 in assay [8], 0.124 in assay [9] and -0.0001 in assay [10]. In addition, the z-score in [2] is -0.974.
Consider `O=C1C[C@@H](O)[C@@H](O)[C@@H]2[C@@H]3C(=O)N(Cc4ccccc4)C(=O)[C@@H]3CC[C@@H]12`, for which the composite z-score was 0.467 in assay [1]; 0.474 in assay [3]; -0.0573 in [4]; -0.761 in [5]; -0.195 in [6]; 0.0684 in assay [7]. Also, the composite z-score in assay [8] is -0.0784; in assay [9], 0.442; in [10] it was 0.101. Also, the z-score in assay [2] is -0.76.
`COC(=O)[C@H](C)NC(=O)CCC1CC(OC(=O)NCc2ccc3c(c2)OCO3)CC2(CCCC(COC(=O)NCC3CCCCC3)O2)O1` (stereo not given in full): the composite z-score is 1.37 in assay [1]; 0.764 in assay [3]; 0.369 in assay [4]; -0.0553 in assay [5]; 0.0775 in assay [6]; -0.138 in [7]. Moreover, the values for the composite z-score in [8], in [9] and in [10] were 0.656, 0.173 and 0.54, respectively. Further, the z-score in assay [2] was -1.48.
Consider `O=C1[C@H]2[C@H]3[C@H](O)[C@H](O)CC(=NOCc4ccccc4)[C@@H]3CC[C@H]2C(=O)N1c1ccc(F)cc1F`, for which the composite z-score in assay [1] is -0.392; in [3], 0.303; in assay [4], -0.201; in [5] it was -0.57; in assay [6], -0.0519; in assay [7], 0.0278. The values for the composite z-score in [8], in assay [9] and in [10] were 0.0369, 0.0133 and 0.297, respectively. This compound returned a z-score in [2] of 0.606.
With `COc1ccc(O[C@H]2C=C[C@@H](c3ccccc3)O[C@@H]2CON=CC[C@@H]2C=C[C@H](OC(C)=O)[C@@H](COC(C)=O)O2)cc1`, the composite z-score is -0.332 in assay [1]; 0.425 in [3]; -0.169 in assay [4]; -0.282 in assay [5]; -0.145 in assay [6]; -0.221 in assay [7]. Besides, the composite z-score in assay [8] was -0.083; in assay [9] it was 0.28; in [10], -0.0924. For the same compound, the z-score in assay [2] is -0.821.
In the case of `COc1cccc([C@H]2Oc3ccc(OC)cc3C(=NO[C@@H](C)c3cn([C@H](CO)Cc4ccccc4)nn3)[C@@H]2O)c1`, the composite z-score in [1] is -0.429; in assay [3] it was -0.36; in assay [4], 0.465; in assay [5] it was -0.0011; in assay [6] it was -0.0836; in assay [7], 0.0121. The composite z-score was 0.0918 in [8], -0.0881 in [9] and -0.417 in assay [10]. Besides, the z-score in assay [2] is -0.727.
For `C[C@H](ON=C1[C@H]2CCn3c(=O)n(-c4ccccc4)c(=O)n3[C@H]2[C@H](O)[C@@H]2O[C@H]12)c1cn([C@H](CO)Cc2ccccc2)nn1`, the composite z-score was 0.345 in assay [1]; 0.605 in assay [3]; 1.15 in [4]; -0.444 in [5]; -0.0179 in assay [6]; -0.195 in [7]. Besides, the values for the composite z-score in [8], in assay [9] and in assay [10] were 0.0637, -0.168 and 0.104, respectively. The z-score in assay [2] was -2.91.
With `C[C@@H](c1ccccc1)N1C(=O)[C@H]2[C@H]3[C@H](O)[C@H](O)CC(=NOCc4ccccc4)[C@H]3CC[C@H]2C1=O`, the composite z-score in [1] is 1.43; in assay [3], 0.491; in [4] it was 0.209; in [5], -0.298; in assay [6] it was -0.0635; in assay [7], -0.0626. Besides, the composite z-score in [8] was -0.425; in assay [9] it was 0.826; in [10] it was 0.571. Also, in [2], the z-score turned out to be 0.547.
`CCc1cc2c(nc1CC)CCN(CCC(C)=NO[C@@H](C)c1cn([C@H](CO)Cc3ccccc3)nn1)C2`: the composite z-score in assay [1] is -0.296; in assay [3], 0.483; in assay [4], -0.41; in [5], -0.555; in assay [6], -0.096; in assay [7], -0.147. For the same compound, the composite z-score is -0.203 in [8], -0.11 in assay [9] and 0.312 in assay [10]. Moreover, the z-score in [2] was -2.1.
For `COc1ccc(O[C@H]2C=C[C@@H](c3ccccc3)O[C@@H]2CON=C2[C@H]3CCn4c(=O)n(-c5ccccc5)c(=O)n4[C@H]3[C@H](O)[C@@H]3O[C@H]23)cc1`, the composite z-score in assay [1] was 0.807; in assay [3], 0.505; in assay [4] it was 0.719; in assay [5], -0.21; in assay [6], -0.0192; in [7] it was -0.0769. Also, the composite z-score in assay [8] is -0.0855; in [9], 0.24; in assay [10], 0.974. Moreover, the z-score in assay [2] was -4.67.
Consider `CON=C(C)CCC(=O)OC[C@H]1O[C@H](c2ccccc2)C=C[C@@H]1Oc1ccc(OC)cc1`, for which the composite z-score is -0.65 in [1]; 0.353 in assay [3]; -0.515 in assay [4]; -0.724 in assay [5]; 0.0257 in assay [6]; -0.0769 in [7]. In addition, the composite z-score in assay [8] was -0.148; in [9], 0.474; in [10], -0.0686. Also, in assay [2], the z-score amounted to 0.275.
Take `CCCNC(=O)OC[C@H]1O[C@H](CCON=C(C)C)C=C[C@@H]1Oc1ccc(OC)cc1`: the composite z-score in assay [1] is -0.599; in assay [3], -0.143; in [4], 0.608; in assay [5] it was 0.304; in assay [6], -0.0887; in [7], -0.282. Moreover, the composite z-score in assay [8] is -0.0927; in assay [9], 0.587; in assay [10], -0.132. The z-score in assay [2] was -1.12.
In the case of `C[C@@H](ON=C1[C@H]2CCn3c(=O)n(-c4ccccc4)c(=O)n3[C@H]2[C@H](O)[C@@H]2O[C@H]12)c1cn([C@@H]2COC[C@H]2O)nn1`, the composite z-score was 0.361 in assay [1]; 0.698 in [3]; -0.287 in assay [4]; -0.568 in assay [5]; -0.119 in assay [6]; 0.0611 in assay [7]. Besides, the composite z-score in assay [8] came out at 0.139; in assay [9], 0.07; in assay [10] it was 0.237. For the same compound, in assay [2], the z-score is -2.38.
